Results published in PubChem BioAssay (NCATS).
Results filed as inconclusive are left out. A number with no mark means an inactive call. Calls follow the shape of the dose curve; as a rule, active = well fitted inhibition curve with a large enough effect; inconclusive = small, poorly fitted or top-dose-only effect; inactive = no such curve, though single readings can be large or run the other way.

Test system: Zika virus NS2B-NS3 protease (unlinked)
Experiment: Optimization of GU AMC qHTS for Zika virus inhibitors: Unlinked NS2B-NS3 protease assay (AID 1347151);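 also: 0% = no-inhibitor control and -100% = no-enzyme control; nearly all actives have a fitted effect of over 80% in size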
Conditions: recombinant ZIKV NS2B-NS3 protease, fluorogenic AMC substrate; series mostly up to 52.5 µM; activity change, negative = inhibition: at the top concentration
Method in brief: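 Percent inhibition is derived from the 15-min change in AMC fluorescence, normalized against no-inhibitor and no-enzyme controls, then fitted to a 4-parameter Hill curve. Aprotinin was the intraplate control.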

SMILES	activity change, negative = inhibition [%]
NC(=O)N1c2ccccc2C=Cc2ccccc21	-0.857
NCCCNCCSP(=O)(O)O	7.4
CN/C(=C\[N+](=O)[O-])NCCSCc1ccc(CN(C)C)o1	-2.45
CN1C[C@H](C(=O)N[C@]2(C)O[C@@]3(O)[C@@H]4CCCN4C(=O)[C@H](Cc4ccccc4)N3C2=O)C[C@@H]2c3cccc4[nH]cc(c34)C[C@H]21	-13.2
CCCCCN(CCCCC)C(=O)C(CCC(=O)O)NC(=O)c1ccc(Cl)c(Cl)c1 (stereo not drawn)	-23.2
FC(F)(F)c1ccccc1-n1ccnc1	-2.83
O=C1NCN(c2ccccc2)C12CCN(CCCC(c1ccc(F)cc1)c1ccc(F)cc1)CC2	8.33
Brc1c(NC2=NCCN2)ccc2nccnc12	2.03
